Source: PubChem (National Center for Advancing Translational Sciences (NCATS))
Shown are actives, neighbours in structure and some others; about 11% of the full set was active somewhere.
RORg inh: blocks mouse ROR gamma transcriptional activity; P51450; Drosophila S2 Gal4-RORgamma UAS-luciferase reporter, 20 h; Potency, µM (doses to about 53.6 µM), inactives show at the highest dose activity change, negative = inhibition, most hits filed as inhibitors; 310,000 compounds, 5.4% hits; AID 2551; further: potency means the concentration at half of the fitted maximal effect; on the % scale 0 is the no-effect control and ±100 the full control effect; nearly all actives have a fitted effect of over 60% in size
Target sequence (P51450 whole entry, looked up, the tested form may be a part): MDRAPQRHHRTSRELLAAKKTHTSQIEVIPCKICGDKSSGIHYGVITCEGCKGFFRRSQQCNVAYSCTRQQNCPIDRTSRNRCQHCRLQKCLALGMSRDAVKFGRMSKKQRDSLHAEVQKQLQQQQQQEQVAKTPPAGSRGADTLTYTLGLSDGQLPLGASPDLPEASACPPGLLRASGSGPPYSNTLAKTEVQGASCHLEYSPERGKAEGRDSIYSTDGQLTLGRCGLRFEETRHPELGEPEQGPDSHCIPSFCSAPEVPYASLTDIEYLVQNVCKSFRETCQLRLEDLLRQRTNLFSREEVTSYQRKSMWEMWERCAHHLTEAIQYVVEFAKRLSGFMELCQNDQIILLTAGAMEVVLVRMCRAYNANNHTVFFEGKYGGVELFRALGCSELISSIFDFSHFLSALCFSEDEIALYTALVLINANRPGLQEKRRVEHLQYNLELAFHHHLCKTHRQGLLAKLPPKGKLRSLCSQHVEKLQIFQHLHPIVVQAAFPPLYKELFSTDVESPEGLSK
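Luminescence from a UAS-regulated Photinus luciferase reporter in stably transfected Drosophila Schneider cells is measured; decreased signal marks ROR gamma inhibition. Fusion expression is induced by 700 uM copper sulfate for 20 hr.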
MCF10A rerep: DNA re-replication induction in MCF 10a cells. 350,000 compounds, 2.9% hits. MCF 10A DNA re-replication, Hoechst nuclear intensity, 48 h. Potency, µM (doses to about 46.1 µM), inactives show at the highest dose activity, positive = re-replication, usual class: activators; further: potency means the concentration at half of the fitted maximal effect; % of control where 0% means no effect; nearly all actives have a fitted effect of over 50% in size
SW480 rereplic: DNA re-replication induction in SW480 cells | SW480 DNA re-replication, Hoechst DNA content imaging, 48 h | Potency, µM (titrated, usually from 46.1 µM), for inactives: at the highest dose re-replication activation, most hits filed as activators | 340,000 compounds, 1.8% hits; further: potency means the concentration at half of the fitted maximal effect; % of control where 0% means no effect; nearly all actives have a fitted effect of over 55% in size
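SW480 cells exposed to compounds for 48 hr at 37 C, 5% CO2, then Hoechst-stained 40 min. Nuclear DNA content imaged by fluorescence scanning (405 nm excitation, 500-530 nm emission); re-replication scored as increased high-intensity nuclei.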
IL1B secr inh: inflammasome signaling inhibition, IL-1 beta readout | THP-1 LPS/ATP IL-1B secretion, AlphaLISA, 16 h; hits give low values | activity change, % at 57.5 µM | 360,000 compounds, 4.7% hits; in the data active means activity change below about -50%; inconclusive means mostly about -30% to -49%; further: on the % scale 0 is the no-effect control and ±100 the full control effect
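THP-1 cells pretreated 1 hr with compounds (up to 57.5 uM final), then stimulated with LPS (250 ng/mL final) plus ATP (1.25 mM final); secreted IL-1B measured by AlphaLISA after 16 hr, decreased signal indicating inhibition.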
Gal4-VP16 FLuc: inhibits Gal4-VP16 luciferase reporter, ROR gamma counter-screen | Potency, µM (doses to about 53.6 µM), inactives show top-dose activity, negative = inhibition, most hits filed as inhibitors | Drosophila S2 Gal4-VP16 UAS-luciferase, luminescence, 20 h | 310,000 compounds, 3.5% hits;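 further: Gal4-VP16 expression switched on by copper sulfate through the metallothionein promoter; potency means the concentration at half of the fitted maximal effect; on the % scale 0 is the no-effect control and ±100 the full control effect; nearly all actives have a fitted effect of over 50% in size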
The depositor's hits bear a star; i = inactive; ? = inconclusive; nt = no result given; ! = a repeat was not active; [ ] = remark or other dose. Unless noted, the call rests on the fitted dose curve; in most records, active means well fitted curve in the direction sought with a large enough effect; inconclusive means small, poorly fitted or top-dose-only effect, or another doubt; inactive means no such curve, though single readings can be large; an effect the other way counts as inactive or inconclusive.

SMILES	RORg inh	MCF10A rerep	SW480 rereplic	IL1B secr inh	Gal4-VP16 FLuc
Cn1c(CCc2ccc(N)cc2)nc2ccccc21	11µM*	-8%	2%	-7	?
Cc1cc(Cl)ccc1NC(=S)Nc1cccnc1	13µM*	-182%[0.0737 µM]	4%	-21	?
O=[N+]([O-])c1ccc(CN2CCSCC2)cc1	-24%	?	3%	-15	-2%
Cc1ccc(O)c(Sc2cc(C)ccc2O)c1	?	?	-7%	-5	13µM*
COc1cc(OC)c(C(=O)OCCCOC(=O)c2cc(OC)c(OC)cc2OC)cc1OC	7.9µM*	-1%	-1%	-3	10µM*
CCOc1ccc(N=Nc2c(C)[nH]n(-c3ccccc3)c2=O)cc1	10%	7%	3%	17	0%
CC(=O)Nc1ccc(NC(=O)/C=C/c2ccc3c(c2)OCO3)cc1	10%	?	0%	13	-14%
Cc1ccc(C2=NC3(CCCC3)NC2=S)cc1	2.5µM*	12%	1%	52	7.9µM*
O=C(Nc1ccc(Br)cc1)C1CCN(C(=O)c2ccc(F)cc2)CC1	37%	12%	0%	-73*	4%
Cc1ccc(N2CN(Cc3cccnc3)CNC2=S)cc1	-11%	-1%	-7%	2	-12%
Cc1cc(N2CCN(c3ccccc3Cl)CC2)n2cc(-c3ccccc3)nc2n1	-41%	?	-1%	-60*	?
C[n+]1cccc(/C=N/Nc2nc(Cl)c(C#N)c(Cl)c2Cl)c1	-12%	1%	-12%	-24	-6%
COc1cccc(CN2CCCC(C(=O)c3ccc4c(c3)OCO4)C2)c1O (configuration not stated)	0%	?	-42%	-24	18%
CC1(C(=O)NS(=O)(=O)c2ccc(Cl)cc2)CCN1C(=O)c1ccccc1 (configuration not stated)	nt	nt	nt	24	nt
CC1=C(/C=C/C(C)=C/C=C/C(C)=C/C(=O)O)C(C)(C)CCC1	5µM*!	23%	-1%	51	-4%
O=C(N/N=C/c1ccccc1O)C1SCCCS1	0.79µM*	2%	?	226	5µM*
O=C(NCCc1ccccc1)C(c1cccs1)N(C(=O)c1csnn1)C1CC1 (configuration not stated)	37%	-5%	10%	-8	0%
COc1cc2c(cc1NC(=O)COC(=O)CNC(=O)c1ccccc1)oc1ccccc12	11µM*	-1%	0%	-4	6.3µM*
CC(C)c1c(C(=O)N/N=C/c2ccc(Cl)cc2Cl)nnn1-c1nonc1N	2%	2%	-9%	32	1%
Brc1c(Br)c(Br)c2n[nH]nc2c1Br	-61%	nt	nt	nt	-24%
Cc1ccc(-n2c(SCC(=O)c3c(N)n(C4CC4)c(=O)[nH]c3=O)nnc2N2CCOCC2)cc1	nt	?	-2%	12	nt
Cc1ccc(C(=O)Nc2ccc(C(=O)N/N=C/c3ccc(C)o3)cc2)cc1	?	15%	2%	?	?
Cc1cc(C)c2nc(N(CCCN(C)C)C(=O)C3=COCCO3)sc2c1	nt	0%	?	?	nt
O=C(COc1ccccc1)N1CCN(c2nnc(-c3ccccc3)c3ccccc23)CC1	18%	9%	-1%	-18	-3%
C[C@@]12CCC3c4ccc(OS(=O)(=O)O)cc4CCC3C1CCC2O (some centres not stated)	0%	nt	nt	nt	-8%
SMILES	RORg inh	MCF10A rerep	SW480 rereplic	IL1B secr inh	Gal4-VP16 FLuc
CCOC(=O)c1sc(Nc2ccc(OCC)cc2)nc1C	-23%	?	-54%	?	-12%
O=C(N/N=C/c1ccncc1)c1cccs1	-2%	8%	-9%	0	?
COc1ccc(/C(N)=N/OC(=O)Cc2ccc(OC)c(OC)c2)cc1	-43%	2%	-6%	-78*	?
Cc1onc(-c2ccccc2Cl)c1C(=O)OCc1cnc(Cl)s1	24%	23µM*	4%	9	-2%
O=S(=O)(NNc1ccc(Cl)nn1)c1ccc(F)cc1	14µM*	-4%	-5%	-13	?
CN(C)C/C=C/C(O)(c1ccccc1)c1ccccc1	2%	16µM*	4%	-20	-3%
CCc1nc(Nc2ccc(O)cc2)c2oc3ccccc3c2n1	-25%	-4%	-3%	-89*	3%
O=C(COc1cccc2ccccc12)Nc1ccc(Cl)cc1C(=O)O	-2%	13%	-13%	56	0%
Cc1cccc(NC(=O)CSc2ccc3nnc(-c4cccnc4)n3n2)c1	10%	-15%	-44%	i	-1%
C=CC(=O)N=c1sc2ccccc2n1-c1ccccc1	10µM*	?	3.3µM*	-104*	?
Cc1ccc(-c2nnc(Oc3cccc(C)c3)c3ccccc23)cc1	-2%	1%	-1%	-75*	0%
Cc1ccccc1CN(C)CC(=O)Nc1ccccc1-c1ccccc1	184%	15µM*	12%	-4	?
COc1ccc(Cn2c(C3CC3)nc3ccc(NC(=O)c4ccco4)cc3c2=O)cc1	39%	?	?	-54*	7%
Clc1nc(Nc2ccc(N3CCOCC3)cc2)c2ccccc2n1	?	0%	-7%	-64*	-4%
Cc1ccsc1/C=N\NC(=O)c1n[nH]c2c1CCC2	4µM*	8.2µM*	13µM*	9	7.1µM*
CC(C)c1ccc(C2(C)NC(=O)N(CC(=O)NCC3COc4ccccc4O3)C2=O)cc1 (configuration not stated)	nt	4%	2%	-7	nt
CCN(CC)CCNC(=O)c1ccc(NC(=O)c2ccc(C(=O)c3ccccc3)cc2)cc1	nt	-20%	13%	-69*	nt
CC(=O)NC(Nc1nc2c(s1)CCCC2)(C(F)(F)F)C(F)(F)F	17%	-3%	4.1µM*	6	-4%
Cc1ccc(/C=C2\SC(=S)N(CCCC(=O)Nc3ccccc3C(=O)O)C2=O)cc1	-27%	?	0%	26	?
Cc1noc(C)c1-c1nc(N(C)Cc2ccco2)c2ccccc2n1	-15%	nt	nt	nt	-6%
COc1ccc(CCNc2ccncn2)cc1OC	5%	2%	-18%	22	-22%
Cn1ccnc1SCC(=O)n1c2c(c3ccccc31)CCCC2	14µM*	-12%	-1%	?	-30%
N#C/C(=C/c1ccccc1[N+](=O)[O-])C(=O)NCc1ccco1	-41%	17%	4%	-3	?
O=C(c1cccc([N+](=O)[O-])c1)N1CCN(c2ccccn2)CC1	23%	-3%	16µM*	0	3%
